M1 agonist – M1 muscarinic receptor agonists, primary screen, CHO-M1 cells, Fluo-4 calcium, agonist mode; Fluo-4 calcium fluorescence; active compounds read high; 3% of 64,000 active; B-score at 10 µM;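 active = fluorescence rise, raw or as B-score row- and column-corrected plate score, outside the 99.7% band of its plate's samples, either direction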
Pyk2 oligo antag – antagonists of Pyk2 self-association, primary screen, Q293 cells, FERM NanoBiT luminescence, HTS | Protein-tyrosine kinase 2-beta (Homo sapiens), Q14289 | active compounds read low | z-score (the deposit names both 25 µM and 10 µM) | 0.83% of 99,000 active | AID 1347419, 2020;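 active = Z-score of -3 or lower, scaled per plate to the spread of control and sample wells; inactive = z-score above -3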;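 also: negative z-score means lost luminescence so less FERM oligomerization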
M1 antagonist – antagonists of rat M1 muscarinic receptor; Muscarinic acetylcholine receptor M1 (Rattus norvegicus), P08482; CHO-M1 cells, Fluo-4 calcium, ACh EC80 antagonist mode; active compounds read low; B-score at 10 µM; 3.4% of 64,000 active; AID 628, 2007;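 active = calcium fluorescence response, raw or row-and-column corrected B-score, differing from the plate sample mean either way at a set confidence level, mostly lower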
Cav3 T inh – Cav3.2 calcium influx blockers – cell-based, Fluo-4 calcium fluorescence, FDSS, MLSMR library, primary screen | Voltage-dependent T-type calcium channel subunit alpha-1H (Homo sapiens), O95180 | Cav3.2-expressing cells; active compounds read low | B-score at 10 µM | 4% of 100,000 active | AID 449739, 2010;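 active = single-dose well whose peak fluorescence ratio is a statistical outlier from its plate by either plate-standardised score or position-corrected B-score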
* = called active by the depositor; nt = no result shown. Shown are actives, neighbours in structure and some others; about 7.1% of the full set was active somewhere.

SMILES	M1 agonist	Pyk2 oligo antag	M1 antagonist	Cav3 T inh
CCSc1nnc(-c2cnn(-c3ccccc3)c2-n2cccc2)n1C	nt	-0.07	nt	2.3
CCOC(=O)c1c(NC(=O)Cn2nnc(-c3ccc(Cl)cc3)n2)sc(CC)c1C	nt	2	nt	-1
Clc1ccc2nc(NC3=NCN(CCN4CCOCC4)CN3)nc(-c3ccccc3)c2c1	0.8	nt	-15*	nt
N#C/C(=C\c1ccc(N2CCOCC2)o1)c1ccccc1	nt	-0.5	nt	-2.6
CC(CO)Nc1nc(SCc2ccccc2)nc2sc3c(c12)CCC3 (centres undefined)	nt	-0.12	nt	-1.6
Cn1c(CNC(=O)Nc2ccccc2)nnc1SCc1ccccc1	-0.37	-0.45	0.056	0.65
COc1cccc(-n2c(SCC(=O)NCCc3ccccc3)nnc2-c2ccoc2C)c1	0.15	-1.6	0.55	-8*
CCCc1cc(=O)oc2c3c(c4c(c12)OC(C)(C)C=C4)OC(C)C(C)C3O (centres undefined)	nt	nt	nt	-6.8*
Cc1ccc(C)c(-n2nnnc2SCC(=O)NCCC2=CCCCC2)c1	0.095	-0.44	-0.26	-7*
Cc1nc2ccccc2c2oc(C(=O)NCC3COc4ccccc4O3)cc12 (centres undefined)	1.2	nt	-0.29	-5.3*
CCCCC(=O)Nc1ccc2oc(-c3cccnc3)nc2c1	-1.7	-0.31	0.21	1.1
COc1cccc(N2CCN(CC(=O)Nc3nnc(-c4ccccc4)s3)CC2)c1	-0.31	-0.03	-0.42	-5.2*
CC(=O)Nc1cccc(NC(=O)CSc2ncc(-c3ccc(Cl)cc3)n2Cc2ccco2)c1	1.5	-3.7*	-1.4	-3.8*
Cc1ccc(N(C(C)C(=O)Nc2ccccc2C(=O)N2CCOCC2)S(C)(=O)=O)cc1C (centres undefined)	0.87	1.2	-0.94	1
O=C(c1cc2ccccc2oc1=O)N1CCN(c2ncccn2)CC1	nt	0.79	nt	0.089
COc1ccc(CC(=O)OCC(=O)NC(=O)NC23CC4CC(CC(C4)C2)C3)cc1	nt	-0.31	nt	-8*
O=C(C1CC(c2cccc(Br)c2)=NO1)N1CCc2ccccc2C1 (centres undefined)	nt	-0.48	nt	-4.4*
CCCn1c(N)c(C(=O)CSc2nnc(Cc3ccccc3)o2)c(=O)n(C)c1=O	-0.5	0.4	-2.5	-7.8*
Cc1ccc(Cl)cc1NC1=C/C(=N\S(=O)(=O)c2cccs2)c2ccccc2C1=O	nt	-4.4*	nt	nt
COc1ccccc1N(CC(=O)Nc1cc(C)on1)S(=O)(=O)c1cccs1	0.27	nt	-0.27	nt
Cc1cnn(C(=S)NCC2CCCO2)c1 (centres undefined)	1.1	0.23	0.79	-0.19
Cc1ccc(S(=O)(=O)CCC(=O)N2CCc3ccccc32)cc1	nt	0.43	nt	nt
CCOC(=O)c1sc(NC(=O)CSc2n[nH]c(-c3ccc(Cl)cc3Cl)n2)c(C#N)c1C	nt	-2	nt	nt
CC(C)(C)OC(=O)N[C@@H](CCCCNC(=O)OCc1ccccc1)c1nnc([C@H](CCCCNC(=O)OCc2ccccc2)NC(=O)OC(C)(C)C)o1	nt	nt	nt	-2.8*
CCOC(=O)C1=C(C)NC(C)=C(C(=O)OCC)C1c1cc2ccc(C)cc2[nH]c1=O	0.096	-0.92	-0.59	-5.1*
SMILES	M1 agonist	Pyk2 oligo antag	M1 antagonist	Cav3 T inh
C=COC(=O)CSc1nc(-c2cccs2)ccc1C#N	0.33	-0.24	2.9*	-0.34
CC(C)(C)C1CCC(OCC(O)CN2CCN(c3ccccc3)CC2)CC1 (centres undefined)	nt	-0.84	nt	1.4
COc1ccccc1NC(=O)CNC(=O)c1ccccc1C	nt	1.3	nt	0.4
CCOC(=O)c1ccc(NS(=O)(=O)N2CCCCCC2)cc1	-1.5	-3.1*	-0.25	-3.6
O=c1[nH]c2ccccc2n1CCC1CCCCC1	nt	-0.86	nt	-2.2
O=C(O)c1ccc2c(c1)C(=O)N(CCC1=CCCCC1)C2=O	0.85	0.5	0.34	nt
COc1cccc(CNC(=O)C2CCN(Cc3cnn(-c4ccccc4)c3-n3cccc3)CC2)c1	0	0.24	0.22	-4.6*
COc1ccc(CC(=O)Nc2cccc(-c3nnc(-c4ccco4)o3)c2)cc1	2.4	-0.22	-0.55	-0.046
CC(C)(C)c1cc(N)on1	nt	1.2	nt	nt
C/C=C(/C)C(=O)OC1c2c(ccc3ccc(=O)oc23)OC(C)(C)C1OC(=O)/C(C)=C\C (centres undefined)	nt	nt	nt	-5.1*
Cc1ccc(-c2nnn(CC(=O)O)n2)cc1	-0.36	0.99	-0.42	-0.37
CCN(CC)C(=O)CSCc1cnn(-c2ccccc2)c1-n1cccc1	nt	-0.62	nt	-1.3
COc1ccc(-n2c(Cc3cccn3C)nnc2SCC(N)=O)cc1	-0.73	nt	0.0059	-0.28
CCCCCn1c(SCc2ccncc2)nc2cc(C(=O)NCc3ccco3)ccc2c1=O	-0.19	0.1	-0.5	-4.2*
OC(c1ccccc1)(c1ccc(F)cc1)C(c1ccccc1)N1CCOCC1 (centres undefined)	nt	-1.1	nt	-2.8*
O=[N+]([O-])c1ccc2nccn2c1	nt	1.3	nt	1.1
N#Cc1ccc(C2=NC(C(F)(F)F)(C(F)(F)F)c3c(n(Cc4ccco4)c(=O)[nH]c3=O)N2)cc1	nt	-0.25	nt	-5.9*
NS(=O)(=O)c1ccc(CCNc2ncnc3c2c(-c2ccccc2)cn3-c2ccc(F)cc2)cc1	nt	0.51	nt	1.4
Cc1ccc(CN2CCN(CC(=O)NCc3ccc(Cl)cc3)C2=O)cc1	nt	-1.6	nt	-4*
CCn1nc(C)c(/C=N/NC(=O)c2ccc3c(c2)c(C)c(C)n3Cc2ccccc2)c1C	nt	-2.2	nt	-6.2*
O=C(O)CC[C@@H](C(=O)O)N1C(=O)c2ccccc2C1=O	nt	nt	nt	1.4
Cc1cccc(N(CC(=O)NC2CCCCC2)C(=O)CCC(=O)Nc2ccccn2)c1	-0.07	nt	0.63	-4.2*
CCn1cc(/C=N\NC(=O)c2ccc3c(c2)c(C)c(C)n3Cc2ccccc2)c(C)n1	nt	-0.31	nt	-6.6*
Cc1occc1-c1nnc(SCC(N)=O)n1Cc1ccccc1	nt	-0.1	nt	0.33
CC(C)c1ccc2c(c1)C1Cc3ccccc3C1N2 (centres undefined)	nt	-1.1	nt	nt
SMILES	M1 agonist	Pyk2 oligo antag	M1 antagonist	Cav3 T inh
Nc1nc(-c2ccccc2)cn1N	nt	1	nt	-0.47
O=C(O)c1sccc1SCc1ccc(Cl)cc1Cl	nt	1.5	nt	nt
CCCC[C@H]1C2=C3[C@@H](CC(C(=O)OC)=C[C@@H](C(=O)OC)[C@H]3C(C)(C)C2=O)n2c(=O)n(-c3ccccc3)c(=O)n21	nt	nt	nt	-0.44
CNc1nc(SCc2ccc(C)cc2)nc2c1CCCC2	nt	-0.66	nt	-6*
CCOc1ccc(-c2nc(CSCC(=O)NC3CCCc4ccccc43)c(C)o2)cc1 (centres undefined)	nt	-0.15	nt	-6.3*
COc1ccc(C(=O)Nc2nc3nc(-c4ccccc4)cc(=O)n3[nH]2)cc1	0.087	0.31	-0.16	0.38
O=C1C=C(c2cc3ccccc3s2)CCC1	nt	nt	nt	-0.84
CCOc1cc2c3c(c1)C1(Nc4ccccc4S1)C(=O)N3C(C)(C)CC2C (centres undefined)	nt	-0.31	nt	-4.2*
CNC(=S)NNC(=O)Cc1ccc(OC)c(OC)c1	nt	0.4	nt	0.039
C=CCc1c(C)nc(SC)nc1Nc1ccccc1	nt	-0.66	nt	-4*
CCOC(=O)CSc1nnc(Cc2ccccc2)n1-c1ccc(C)cc1	nt	-0.54	nt	-2.8
